From PubChem BioAssay
The full list was thinned out, with hits kept by preference.
FBPA Giardia inh = qHTS Assay for Inhibitors of Fructose-1,6-bisphosphate Aldolase from Giardia Lamblia; A8B2U2; purified Giardia FBPA; Potency, µM (titrated, usually from 59.6 µM), without a hit: at the highest dose activity, negative = inhibition, hits mostly inhibitors; 0.71% of 290,000 active; note: potency is the fitted concentration of half-maximal effect; % is set by controls: 0 for no effect and ±100 for the full control effect; nearly all actives have a fitted effect of over 55% in size
Target sequence (A8B2U2 whole entry, looked up): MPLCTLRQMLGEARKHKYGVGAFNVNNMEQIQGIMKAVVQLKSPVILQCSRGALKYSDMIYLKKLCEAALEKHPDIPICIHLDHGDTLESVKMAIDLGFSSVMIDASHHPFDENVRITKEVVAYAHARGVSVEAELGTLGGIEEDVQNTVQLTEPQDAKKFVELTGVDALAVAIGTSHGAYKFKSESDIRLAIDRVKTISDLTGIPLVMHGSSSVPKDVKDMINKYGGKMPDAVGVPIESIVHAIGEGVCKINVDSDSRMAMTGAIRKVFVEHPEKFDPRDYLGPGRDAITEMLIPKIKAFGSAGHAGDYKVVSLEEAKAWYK
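40 nM FBPA preincubated 10 min at RT with compound (up to 57.5 uM final), then substrate plus GAPDH/TPI/NAD/arsenate coupling and diaphorase/resazurin added. Fluorescence read after 20 min at RT, 525/598 nm.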
LmPK inh = qHTS Assay for Inhibitors of Leishmania Mexicana Pyruvate Kinase (LmPK) | Q27686 | purified LmPK, Kinase-Glo ATP luminescence, 1 h | Potency, µM (top dose mostly 57.5 µM), without a hit: at the highest dose activity change, negative = inhibition, actives largely listed as inhibitors | 0.37% of 290,000 active; note: potency is the fitted concentration of half-maximal effect; % is set by controls: 0 for no effect and ±100 for the full control effect
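In 50 mM imidazole pH 7.2 with 7 mM MgCl2, LmPK (0.1 nM) turned over PEP (0.5 mM) and ADP (0.1 mM) for 1 h at room temperature. Luciferase read-out of ATP.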
TbPYK inhibitor = qHTS of Trypanosoma Brucei Inhibitors; Potency, µM (top dose mostly 76.8 µM), without a hit: at the highest dose activity, negative = inhibition, hits mostly inhibitors; TbPYK enzyme, Kinase-Glo Plus ATP luminescence, 45 min; 0.12% of 410,000 active; note: potency is the fitted concentration of half-maximal effect; % is set by controls: 0 for no effect and ±100 for the full control effect; nearly all actives have a fitted effect of over 50% in size
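Luminescent Kinase-Glo Plus end-point after 45 min room-temperature reaction of T. brucei pyruvate kinase started with 130 uM ADP (final). Buffer TEA 50 mM pH 7.2 with KCl, MgCl2, BSA, Tween-20; titration-based qHTS with fitted concentration-effect curves.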
Cycloheximide cs = Cycloheximide Counterscreen for Small Molecule Inhibitors of Shiga Toxin | cell reporter, cycloheximide protein synthesis inhibition counterscreen | max response, % | 12% of 300,000 active; in the data active = max response mostly above about 13%, no sharp cut-off; inactive = mostly below about 14%; note: read at 38.3 µM for the half of the compounds with a filed dose; 0% is about no effect
Sm TGR inh = qHTS Assay for the Inhibitors of Schistosoma Mansoni Peroxiredoxins; 3% of 360,000 active; purified TGR, DTNB reduction, TNB absorbance 405 nm; Potency, µM (titrated, usually from 114 µM), inactives show at the highest dose activity change, negative = inhibition, hits mostly inhibitors; Schistosoma mansoni thioredoxin glutathione reductase (TGR), Q962Y6; note: potency is the fitted concentration of half-maximal effect; % is set by controls: 0 for no effect and ±100 for the full control effect; nearly all actives have a fitted effect of over 60% in size
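First, TGR (20 nM dispensed) and NADPH were mixed with compound. Second, a 15 min room-temperature incubation followed. Third, further NADPH and then DTNB were added to start the reaction. Finally, TNB absorbance was monitored kinetically.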
Shiga inhibitor = A qHTS for Small Molecule Inhibitors of Shiga Toxin. 9.2% of 290,000 active. Vero cells, Shiga toxin protein synthesis inhibition reporter. inhibition, % at 38.7 µM; in the data active = inhibition mostly above about 28%, no sharp cut-off; inactive = mostly below about 43%; note: 0% is about no effect
Starred values were filed as active, the others as inactive; ? = inconclusive; · = not tested or not shown; + = active, no number. Unless noted, calls come from the whole dose curve; as a rule, active = well fitted curve in the direction sought with a large enough effect; inconclusive = small, poorly fitted or top-dose-only effect, or another doubt; inactive = no such curve, though single readings can be large; an effect the other way counts as inactive or inconclusive.

SMILES	FBPA Giardia inh	LmPK inh	TbPYK inhibitor	Cycloheximide cs	Sm TGR inh	Shiga inhibitor
COc1ccc2c(c1)CCc1c(C(=O)NC3CCCCC3)noc1-2	-19%	-1%	-2%	45*	-4%	59*
Cc1cccc(C)c1NC(=O)Cn1nc(C)c2sc3ccccc3c2c1=O	·	·	4%	·	-21%	·
CCCCSCCCNC(=O)Nc1ccc(CC)cc1	8%	-7%	-2%	11*	10%	6
CCOC(=O)c1[nH]c(C)c(C(=O)NC(CC)Cc2ccccc2)c1C (stereo not drawn)	·	·	-6%	·	4%	·
COc1ccccc1-c1nc(-c2ccccn2)no1	1%	4.5µM*	?	14	6%	-5
CCOC(=O)c1nc2cc3n(c(CC(C)C)c-2c1C)CC(C)=C3C	-17%	1%	5%	-3	56µM*	-4
CCOC(CNc1ncnc2sc(-c3ccccc3)cc12)OCC	5%	4%	4%	12*	?	25
Cc1ccccc1NC(=S)NCCc1ccccc1	-2%	3%	-11%	15*	2%	16
Cc1csc(NC(=O)CSc2nnc(-c3cc(C)on3)o2)n1	-2%	-2%	-1%	15*	-8%	40
O=C(Nc1ccccc1)N1CCCC2CCCCC21 (stereo not drawn)	-5%	-1%	-8%	45*	0%	94*
Cc1cccc(-c2noc(CNC(=O)c3ccccc3Br)n2)c1	·	·	1%	·	18%	·
C#Cc1ccc([C@@H]2C=C(C(=O)OCC=C)O[C@H](OCc3ccc(CO)cc3)C2)cc1	-5%	2%	-1%	31*	?	23*
O=C(Nc1ccc(OCc2ccccc2)cc1)c1cccs1	2%	7%	-4%	44*	17%	·
Cc1onc(-c2ccccc2Cl)c1C(=O)NCc1ccco1	-19%	3%	-12%	-3	45µM*	2
Cn1ncc2c(Nc3ccc4ccccc4c3)ncnc21	-9%	-3%	0%	33*	-14%	81*
Cc1nc(NS(=O)(=O)c2ccccc2)sc1NC(=O)Nc1ccc(Cl)cc1	-15%	6%	1%	-2	5.6µM*	-17
Nc1c(C(=O)Nc2ccccc2Cl)nnn1Cc1cccc(Cl)c1	·	·	-7%	·	?	·
COC(=O)C1=C(C)N(Cc2ccc(OC)cc2)C(=O)/C1=C\c1ccco1	-6%	2%	-4%	2	13µM*	-4
CSc1ccc(CN2CCC(C)(Oc3ccc(F)cc3)C2)cc1 (stereo not drawn)	·	·	0%	·	·	·
Cc1ccc(OCc2cc(C(=O)NCc3cc(F)ccc3C)no2)cn1	0%	-3%	-5%	22*	-1%	28*
COc1ccccc1-c1ccc(NC2CCCC2)nn1	-4%	-16%	-6%	24*	2%	55*
Cc1nc([N+](=O)[O-])c(C(=O)OCc2cccc(Br)c2)n1C	2%	9%	-6%	8	3%	28
CCOC(=O)N1CCc2c(sc(NCc3ccc(N(C)C)cc3)c2C(=O)Nc2ccccc2OCC)C1	·	·	-25%	·	-29%	·
COc1cccc(/C=C2\N=C(C3CCCCC3)OC2=O)c1OC	4%	8%	0%	52*	?	13
C[C@H](N)C(=O)N[C@@H](Cc1ccc(F)cc1)C(=O)N[C@@H](CCCN=C(N)N)C(=O)N[C@@H](CC1CCCCC1)C(=O)N[C@@H](CCCCN=C(N)N)C(=O)N[C@@H](Cc1ccc(O)cc1)C(N)=O	3%	·	·	7	·	-6
SMILES	FBPA Giardia inh	LmPK inh	TbPYK inhibitor	Cycloheximide cs	Sm TGR inh	Shiga inhibitor
CCOc1ccc(OCC)c(NC(=O)c2csc3c2CCCC3)c1	·	·	-3%	·	-1%	·
Cc1nc2ccccc2c2oc(C(=O)N3CCC(C)CC3)cc12	3%	6%	3%	20*	2%	60*
COc1ccc(-c2csc(NC(=O)C3COc4ccccc4O3)n2)cc1OC (stereo not drawn)	-11%	6%	-1%	-1	3%	-4
COc1ccc(-n2nc(N)c3c(=O)oc(N(C)C)nc32)cc1	1%	-7%	2%	-3	2%	-19
O=C(Nc1cnn(Cc2ccc(Cl)cc2Cl)c1)c1noc2c1CCCC2	-14%	5%	-4%	14*	1%	11
COc1cccc(NC(=O)COC(=O)c2ccc3c(c2)OCCO3)c1	·	·	-2%	·	·	·
O=C(N/N=C/c1ccccc1OCC(=O)N1CCCC1)C(=O)Nc1ccccc1F	9%	?	-11%	33*	-2%	+
COCCCN(C(C)=O)c1nc(-c2ccccc2)cs1	-14%	0%	-5%	39*	4%	81*
CCOc1ccc(NC(=O)NCc2ccco2)cc1	2%	-3%	3%	12*	14%	25
COc1ccc(/C=N\NC(=O)c2ccc(F)cc2)cc1COc1ccccc1C(N)=O	·	-1%	-2%	4	28µM*	-15
Cc1cc(/C(N)=N/OC(=O)c2ccccc2Cl)no1	0%	22µM*	?	21*	2%	38*
CCOC(=O)N1CCN(C(=O)CSCc2ccccc2C)CC1	3%	0%	-1%	37*	8%	60*
CCOC(=O)c1c(C)oc2nc(C)nc(N3CCN(c4cccc(C(F)(F)F)c4)CC3)c12	·	·	-6%	·	31%	·
Cc1ccc(/C=C/c2onc(C)c2S(=O)(=O)N2CCC(C(=O)Nc3cccc(C#N)c3)CC2)cc1	·	·	4%	·	-1%	·
O=C(Nc1ccc(Cl)c(Cl)c1)Nc1nccs1	-7%	-8%	-2%	34*	15%	69*
COc1ccccc1CNC(=O)C1CCCN(c2nc3ccccc3n3cccc23)C1 (stereo not drawn)	·	·	-5%	·	-3%	·
O=C1NC2(CCCCC2)C(=O)N1/N=C/c1ccccc1Br	3%	3%	3%	23*	1%	37
COc1ccc(S(=O)(=O)NC2CC(C)(C)NC(C)(C)C2)cc1C(C)C	3%	2%	-1%	1	-6%	-3
CN(C)c1ccc(-c2cc(NC=O)c3ncc(-c4ccc(F)c(Cl)c4)n3c2)cc1	·	·	-6%	·	·	·
CSc1cccc(NC(=S)N(CCC(C)C)C(C)c2ccncc2)c1 (stereo not drawn)	-3%	1%	-26%	-6	3%	3
Cc1n[nH]c(C)c1S(=O)(=O)N1CCC(C(=O)Nc2cccc(F)c2)CC1	-2%	-2%	2%	6	-10%	-11
COc1ccccc1CNC(=O)c1ccc(OC(C)C)cc1	-3%	-3%	-7%	15*	0%	56*
Cc1cccc(N(C)C(=S)Oc2ccc3c(c2)CCC3)c1	·	·	0%	·	·	·
